PubChem BioAssay (NCATS)
Results filed as inconclusive are left out. Entries that show only a call come without a potency. Activity calls are given as the source filed them. Calls come from the whole dose curve; as a rule, active = well fitted inhibition curve with a large enough effect; inconclusive = small, poorly fitted or top-dose-only effect; inactive = flat fitted curve, though single readings scatter.

Assays:
Test in all cases: qHTS profiling for inhibitors of Plasmodium falciparum proliferation (AID 504749); note: nearly all actives have a fitted effect of over 60% in size
Settings in all cases: P. falciparum in erythrocytes, SYBR Green DNA, 72 h; series mostly up to 28.7 µM
[1] = system: CP217
In short: (§1)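 Each compound contacts P. falciparum-infected red blood cells for 72 h at 37 C; lysis buffer (Tris, EDTA, saponin, Triton X, SYBR Green I) is added and fluorescence measured next morning; values normalized to controls.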

[2] = system: CP237
In short: as §1

[3] = system: CP238
In short: as §1

[4] = system: CP252
In short: as §1

[5] = system: CP256
In short: as §1

[6] = system: CP260
In short: as §1

[7] = system: CP262
In short: as §1

[8] = system: CP265
In short: as §1

[9] = system: CP268
In short: as §1

[10] = system: CP269
In short: as §1

[11] = system: CP286
In short: as §1

[12] = system: CP291
In short: as §1

[13] = system: CP297
In short: as §1

[14] = system: CP305
In short: as §1

[15] = system: CP315
In short: as §1

[16] = system: CP325
In short: as §1

[17] = system: CP329
In short: as §1

[18] = system: CP250
In short: as §1

[19] = system: CP266
In short: as §1

[20] = system: CP247
In short: as §1
Potency is the fitted concentration of half-maximal effect.

Row | SMILES | Potency [1] | Potency [2] | Potency [3] | Potency [4] | Potency [5] | Potency [6] | Potency [7] | Potency [8] | Potency [9] | Potency [10] | Potency [11] | Potency [12] | Potency [13] | Potency [14] | Potency [15] | Potency [16] | Potency [17] | Potency [18] | Potency [19] | Potency [20]
1 | CCCC1CCCCN1 (stereo not given) | inactive | inactive | inactive | inactive | inactive | inactive | inactive | inactive | inactive | inactive | inactive | inactive | inactive | inactive | inactive | inactive | inactive |  |  | 
2 | O=[N+]([O-])c1cc([As](=O)(O)O)ccc1O | 3.16 µM (active) | 3.16 µM (active) |  | 3.16 µM (active) |  | 3.16 µM (active) |  |  |  |  |  | 5.1 µM (active) |  |  |  |  |  | 3.16 µM (active) |  | 
3 | CCCN1CCC[C@@H]2Cc3[nH]ncc3C[C@H]21 |  |  |  |  |  |  | inactive |  | inactive | inactive |  | inactive | inactive | inactive | inactive | inactive | inactive |  | inactive | 
4 | O=c1[nH]c2ccccc2n1CCCN1CCC(n2c(=O)[nH]c3cc(Cl)ccc32)CC1 |  | 7.94 µM (active) |  |  |  | 11.2 µM (active) | inactive |  |  |  | 11.2 µM (active) |  | 8.49 µM (active) |  |  | inactive |  |  | inactive | 
5 | CN1C(=S)CN=C(c2ccccc2)c2cc(Cl)ccc21 | inactive | inactive | inactive | inactive | inactive | inactive | inactive | inactive | inactive | inactive | inactive | inactive | inactive | inactive | inactive | inactive | inactive | inactive | inactive | 
6 | CN1C[C@H](CNC(=O)OCc2ccccc2)C[C@@H]2c3cccc4c3c(cn4C)C[C@H]21 | 7.94 µM (active) | 8.91 µM (active) | 11.2 µM (active) | 10 µM (active) | 6.31 µM (active) | 11.2 µM (active) | 6.75 µM (active) | 5.62 µM (active) |  |  | 8.91 µM (active) |  |  |  |  |  |  |  |  | 
7 | CC(=O)[C@H]1CC[C@H]2[C@@H]3CC[C@H]4C[C@](C)(O)CC[C@]4(C)[C@H]3CC[C@]12C | inactive | inactive | inactive | inactive | inactive |  | inactive | inactive | inactive | inactive | inactive | inactive | inactive | inactive | inactive | inactive | inactive | inactive | inactive | inactive
8 | C=C1CC[C@@]2(O)[C@H]3Cc4ccc(O)c5c4[C@@]2(CCN3CC2CC2)[C@H]1O5 | inactive |  | inactive | inactive | inactive |  | inactive | inactive | inactive | inactive | inactive | inactive | inactive | inactive | inactive | inactive | inactive | inactive | inactive | inactive
